Measurements: ChEMBL document CHEMBL3988442, “University of Dundee, Small-Polar-MMV Screening Library” (2021)

Target: AMP-activated protein kinase, AMPK (Homo sapiens) (UniProt P54646+O43741+P54619+Q9UGJ0+Q9Y478+Q13131+Q9UGI9)
Assay: AMP-dependent Kinase enzyme assay. An in vitro enzyme assay that detects ADP turnover that is directly proportional to AMPK activity. This uses naive AMPK that is activated during the assay with MK-8722
Type: functional
Set-up: scale not given: direction of the effect not stated beside the values
Settings: 30 µM

| Structure (SMILES) | Percent Effect |
| --- | --- |
| COC(=O)c1ncccc1N1CCN(C(=O)CN2CCOCC2)CC1 | 5.94% |
| CCNc1ncc(C(=O)NCc2csc(-c3ncccn3)n2)cn1 | 3.97% |
| CSc1nccc(N2CCC3(CCCN(CCc4ccccc4)C3)C2)n1 (stereo unspecified) | 5.34% |
| CCS(=O)(=O)CCCN1CCSCC1c1ccc(Cl)cc1 (stereo unspecified) | -4.64% |
| Cn1ccnc1-c1cn(CCCc2csc(N)n2)nn1 | -21% |
| Oc1cccc(CNCc2ccc(-n3cncn3)nc2)c1 | 2.63% |
| CC(C)c1noc(C(C)N2CCN(Cc3nc4ccccc4[nH]3)CC2)n1 (stereo unspecified) | -0.358% |
| Cc1cc(C)c2[nH]c(C(=O)NCCN3CCCC3=O)c(C)c2c1 | 13.3% |
| COc1ccccc1OC(C)CNC(=O)c1cnc[nH]1 (stereo unspecified) | 0.827% |
| Cc1ccc(CNS(=O)(=O)CCCC#N)cc1F | 7.39% |
| COC[C@]1(O)CCN(c2cc(C3CC3)ncn2)CC1(C)C | 10.6% |
| O=S1(=O)NC(C2CCCN(S(=O)(=O)N3CCCC3)C2)=Nc2ccccc21 (stereo unspecified) | 13.9% |
| CCc1ccc(CN2CCOC(Cc3cccc(F)c3)C2)nc1 (stereo unspecified) | 5.27% |
| N#Cc1cccnc1Nc1ccc(N2CCC(C(N)=O)CC2)cc1 | 19% |
| COCCOc1cccc(CNCc2ccc(-n3cncn3)nc2)c1 | 3.28% |
| COC(=O)[C@@H]1C[C@@H](O)CN1Cc1ccn(-c2ccc(F)cc2)n1 | -3.45% |
| Cn1nnnc1SCC1(O)CCCCC1 | 32.1% |
| O=C1CN(C(=O)c2cc3c(F)cc(Br)cc3[nH]2)CCN1 | 8.46% |
| Cc1ccc(C(=O)NC2CCN(C(C)C)C2)c(=O)[nH]1 (stereo unspecified) | -2.69% |
| Cc1ccc(N(CCC#N)C(=O)CCc2cscn2)cc1C | -7.79% |
| CCN1CCN(c2ccccc2NC(=O)NCc2ccon2)CC1 | 2.14% |
